Screening results: PubChem, several laboratories
14-3-3 Bad inh = disrupts binding of bovine 14-3-3 zeta to phospho-Bad peptide | TR-FRET 14-3-3zeta/Dy647-pBad peptide displacement, 1 h | P63103 | AID 781 | inhibition, % at 21.7 µM | 220,000 tested, 0.71% active;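 active means inhibition above about 70%, limit read from the data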
Target sequence (P63103 whole entry, looked up): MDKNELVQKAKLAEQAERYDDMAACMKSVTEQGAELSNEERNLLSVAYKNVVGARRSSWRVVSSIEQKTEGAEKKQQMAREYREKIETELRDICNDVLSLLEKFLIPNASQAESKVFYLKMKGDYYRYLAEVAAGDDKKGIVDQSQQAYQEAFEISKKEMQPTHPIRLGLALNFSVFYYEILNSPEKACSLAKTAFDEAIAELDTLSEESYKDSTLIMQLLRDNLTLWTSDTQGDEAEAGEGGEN
Mcl1 Noxa PPI = Mcl-1/Noxa interaction inhibition. 220,000 tested, 1.5% active. Q07820. TR-FRET Mcl-1/Noxa peptide binding, 2 h. inhibition, % at 21.7 µM;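 active means compounds that cut the protein-peptide binding signal by more than 50% relative to plate controls in a single-dose test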;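 further: His-tagged Mcl-1 with rhodamine Noxa BH3 peptide and terbium anti-His antibody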
Target sequence (Q07820 whole entry, looked up): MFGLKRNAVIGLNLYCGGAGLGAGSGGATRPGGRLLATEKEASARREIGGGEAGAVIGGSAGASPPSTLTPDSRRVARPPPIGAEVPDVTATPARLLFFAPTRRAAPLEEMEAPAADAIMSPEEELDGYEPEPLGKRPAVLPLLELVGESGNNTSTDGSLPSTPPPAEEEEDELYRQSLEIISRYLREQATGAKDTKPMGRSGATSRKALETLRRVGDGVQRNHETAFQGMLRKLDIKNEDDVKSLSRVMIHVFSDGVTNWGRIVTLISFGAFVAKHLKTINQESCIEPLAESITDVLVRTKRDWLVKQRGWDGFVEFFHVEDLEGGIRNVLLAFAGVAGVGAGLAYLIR
eIF4E 4G PPI = inhibitors of eIF4E and eIF4G interaction in translation initiation; P63073+Q04637; TR-FRET eIF4E-eIF4GI(517-606) binding, 2 h; inhibition, % at 21.7 µM; 220,000 tested, 0.37% active;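 active means inhibition above about 30%, limit read from the data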
Pf gametocyte = inhibitors of late stage P. falciparum gametocyte viability | P. falciparum stage V gametocytes, ATP luminescence, 24 h | inhibition, % at 10.9 µM | 150,000 tested, 0.065% active | AID 743093;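 active means inhibition above the mean plus 3 SD of compounds within the control limits, set per campaign, cut at about 38% in these data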
Mcl1 Bid PPI = Mcl-1/Bid interaction inhibition; Q07820; TR-FRET Mcl-1/Bid-Dy647 peptide binding, 1536-well; inhibition, % at 21.7 µM; 220,000 tested, 0.97% active;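 active means compounds that cut the binding signal by more than half at the single screening dose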;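 further: His-tagged Mcl-1 with europium anti-His antibody binding Bid BH3 peptide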
Mcl-1 Bim block = human Bim-Mcl-1 interaction inhibition; AID 1009; 190,000 tested, 0.1% active; Bead-based flow cytometry, Bim peptide-Mcl-1 binding; inhibition, % at 10 µM; in the data active means inhibition above about 40%
A number is an active result; . = inactive; / = no result given; ! = a repeat was not active; [ ] = remark or other dose. An excerpt weighted towards active compounds, which were near 2.7% of everything screened.

SMILES	14-3-3 Bad inh	Mcl1 Noxa PPI	eIF4E 4G PPI	Pf gametocyte	Mcl1 Bid PPI	Mcl-1 Bim block
CCN1CCN(C(c2cccc(OC)c2)c2sc3nc(C)nn3c2O)CC1 (configuration not stated)	.	.	.	.	.	.
O=C(Nc1ccccc1)Nc1ccno1	.	.	.	.	.	/
COc1cc(NC(=O)c2ccc3c(=O)n(Cc4ccco4)c(=S)[nH]c3c2)cc(OC)c1OC	.	.	.	/	52	.
O=C(COC(=O)c1ccc(F)cc1F)Nc1ccc2[nH]c(=O)[nH]c2c1	.	69	.	.	.	.
O=C(CSc1nnc(Cc2ccccc2)o1)Nc1ccc2c(c1)OCO2	.	.	.	/	.	.
O=C(Nc1nccs1)C(c1ccccc1)N1CCCC1 (configuration not stated)	.	.	.	.	.	.
Cc1ccc(NC(=O)CN2C(=O)c3ccccc3C2=O)c(C)c1	/	/	/	.	/	/
CC1CCCCN1C(=S)NC(=O)c1cccs1 (configuration not stated)	.	.	92	.	.	/
N#C/C(=N\Nc1ccc(S(=O)(=O)N2CCc3ccccc32)cc1)C(N)=S	.	60	.	.	.	.
O=C1NC(=Nc2ccc(O)cc2)S/C1=C\C=C\c1ccco1	.	60	.	.	.	/
CCCc1nnc(NC(=O)CCC(=O)N2CCN(S(=O)(=O)c3ccc(C)cc3)CC2)s1	.	.	.	.	.	/
O=C(CNC(=O)c1ccc(F)cc1)N/N=C/c1cc(Br)ccc1OC(=O)/C=C/c1ccco1	.	59	.	.	.	/
CC[C@H](C)[C@H](NC(=O)OCc1ccccc1)C(=O)Nc1ccc(NC(C)=O)cc1	.	.	.	.	.	.
CCOc1ccc(S(=O)(=O)Nc2ccc(O)c(Sc3ncn[nH]3)c2)cc1	.	.	.	/	.	.
O=C1CC(Nc2cc(=O)[nH]c(=O)[nH]2)C(=O)N1c1ccccc1Cl (configuration not stated)	.	.	.	.	.	/
O=C(/C=C/c1ccc(O)cc1)c1ccc(O)cc1O	.	.	.	/	.	.
COc1ccc(-c2nc(=S)c3c([nH]2)Oc2ccc(C)cc2C3)cc1O	.	66	.	.	.	.
O=C(NCCc1ccncc1)c1ccccc1F	.	.	61	/	.	.
CNc1c(-n2cc(C(=O)OC)c(C(=O)OC)c2C(=O)OC)c(=O)n(C)c(=O)n1C	/	/	/	.	/	/
CSCC[C@H](NC(=O)OC(C)(C)C)c1nnc(SCC=C(C)C)o1	.	.	.	.	.	.
N#Cc1c(Nc2cccc(F)c2)sc2c(O)cc(=O)[nH]c12	.	54	.	.	.	.
Cc1ccc(N=Nc2c(N)[nH]n3c(=O)cc(-c4ccccc4)nc23)cc1	.	81	.	.	76	.
CC1CCC(C(C)C)C(OC(=O)COC(=O)c2ccc(N)cc2)C1 (configuration not stated)	.	.	54	.	.	.
O=C(O)CCCN=CC1=C(O)C(C(=O)c2ccccc2)CCC1=O (configuration not stated)	.	.	.	/	.	.
COc1ccc(OCC(=O)N2CC3(C)CC2CC(C)(C)C3)cc1 (configuration not stated)	.	.	36	/	.	.
SMILES	14-3-3 Bad inh	Mcl1 Noxa PPI	eIF4E 4G PPI	Pf gametocyte	Mcl1 Bid PPI	Mcl-1 Bim block
Cc1ccc(-c2nn(-c3ccccc3)cc2/C=C2\SC(=S)N(CC(=O)O)C2=O)cc1	.	88.1	.	.	.	/
CC(O)Cc1cn(CC(=O)N2CCN(C(=O)OC(C)(C)C)CC2)nn1 (configuration not stated)	.	.	.	.	.	.
COc1ccc(OC)c(CN2CCN(Cc3cccc4ccccc34)CC2)c1	.	.	.	.	.	.
CCN(C(=O)COC(=O)/C=C/c1ccccc1)C1CCCCC1	.	.	.	.	.	.
O=C(CSc1nc(NS(=O)(=O)c2ccccc2)cc(=O)[nH]1)Nc1ccc(Cl)cc1	.	.	.	/	.	.
c1cc2ccc3ccc(CN4CCOCC4)c4ccc(c1)c2c34	85[fluorescence artefact?]	.	.	/	.	.
Cc1nc(NCc2ccccn2)c2ccccc2n1	70	.	.	/	.	.
O=C(Sc1ccccc1)c1cccc(Cn2cc(C(F)(F)F)ccc2=O)c1	.	.	.	.	.	/
COc1ccccc1CNC(=O)CSCc1cnn(-c2ccccc2)c1-n1cccc1	.	.	.	.	.	.
CCOC(=O)C(C(=O)OCC)c1cc(Br)c2noc3c2c1C(=O)c1ccccc1-3	.	57	.	/	.	42
Cc1cc(O)c2c(c1)C(=O)c1cccc(O)c1C2=O	.	.	.	.	.	.
Cc1ccc(C)c(NC2=CC(=O)CC(C)(C)C2)c1C#N	76	.	.	.	.	.
O=C1NCCN1C(=O)N(c1ccccc1)c1ccccc1	.	.	.	.	.	56.0
O=C(c1ccc2nc(N3CCCCC3)sc2c1)N1CCN(Cc2ccc3c(c2)OCO3)CC1	.	.	.	/	.	.
O=C(COC(=O)c1ccc(Cl)c(S(=O)(=O)NCc2ccccc2)c1)NCC1CCCO1 (configuration not stated)	.	.	.	.	.	.
COc1cc(C2C(C#N)=C(N)Oc3cc(O)ccc32)cc(OC)c1OC (configuration not stated)	.	.	.	/	60	.
CCCCc1ccc(N=N/C(C(=O)Nc2ccc(NC(C)=O)cc2OC)=C(/C)O)cc1	/	/	/	.	/	/
COc1ccccc1-c1nn2c(-c3ccco3)nnc2s1	88.8	.	.	/	.	.
Cn1c(C(C)(O)C(O)c2ccccc2)nc2ccccc21 (configuration not stated)	.	.	88[fluorescence artefact?]	/	.	.
Cc1ccn2c(-c3n[nH]c(=S)n3C)c(C)nc2c1	.	54	.	.	.	.
CN1C=C/C(=C\c2cc[n+](C)c3ccccc23)c2ccccc21	.	85	.	.	.	.
CC(NC(=S)Nc1c(Br)cccc1OC(F)F)C(C)(C)C (configuration not stated)	.	.	.	.	.	.
